Source: PubChem
beta cell repl – induces beta-cell replication in MIN6 cells; MIN6 cells proliferation, ATPlite luminescence, 48 h; cells starved in 0.2% serum; 100% = growth in 10% serum; proliferation, % at 10 µM; 330,000 tested, 0.29% active;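 active = compounds whose signal lies at least 3.5 SD above the mean of all wells on their plate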;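 note: 0% = DMSO-treated cells in low-serum medium and 100% = 10% serum control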
Platelet DG rel – platelet dense granule release activity | human platelet-rich plasma, SFLLRN dense granule ATP release, luminescence | inhibition, %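 (compounds screened at 7.5 µM in platelet-rich plasma)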 | 300,000 tested, 0.22% active | AID 1663;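 active = mean replicate score, as percent of positive control, at or above 50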
NTR1 ag – NTR1 (human) agonism; activation, % at 20 µM; AID 493036; NTR1-U2OS beta-arrestin-GFP spot imaging, agonist mode; 330,000 tested, 0.17% active;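 active = activation at or above 40% of the spot to cytoplasm intensity ratio, with at least 20 cells analyzed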;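 note: 0% = DMSO without peptide and 100% = 100 nM NTR1 peptide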
GRK2 aptamer HTS – human GRK2 inhibition via aptamer displacement. bead flow cytometry, FAM-aptamer displacement from GRK2. AID 488847. inhibition of aptamer binding, % at 10 µM. P25098. 330,000 tested, 0.59% active;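 active = inhibition of aptamer binding above 40%, roughly 3 SD of noise, on plates passing a quality check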;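 note: median bead fluorescence of bound FAM aptamer so fluorescent compounds give negative values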
Target sequence (P25098 whole entry, looked up): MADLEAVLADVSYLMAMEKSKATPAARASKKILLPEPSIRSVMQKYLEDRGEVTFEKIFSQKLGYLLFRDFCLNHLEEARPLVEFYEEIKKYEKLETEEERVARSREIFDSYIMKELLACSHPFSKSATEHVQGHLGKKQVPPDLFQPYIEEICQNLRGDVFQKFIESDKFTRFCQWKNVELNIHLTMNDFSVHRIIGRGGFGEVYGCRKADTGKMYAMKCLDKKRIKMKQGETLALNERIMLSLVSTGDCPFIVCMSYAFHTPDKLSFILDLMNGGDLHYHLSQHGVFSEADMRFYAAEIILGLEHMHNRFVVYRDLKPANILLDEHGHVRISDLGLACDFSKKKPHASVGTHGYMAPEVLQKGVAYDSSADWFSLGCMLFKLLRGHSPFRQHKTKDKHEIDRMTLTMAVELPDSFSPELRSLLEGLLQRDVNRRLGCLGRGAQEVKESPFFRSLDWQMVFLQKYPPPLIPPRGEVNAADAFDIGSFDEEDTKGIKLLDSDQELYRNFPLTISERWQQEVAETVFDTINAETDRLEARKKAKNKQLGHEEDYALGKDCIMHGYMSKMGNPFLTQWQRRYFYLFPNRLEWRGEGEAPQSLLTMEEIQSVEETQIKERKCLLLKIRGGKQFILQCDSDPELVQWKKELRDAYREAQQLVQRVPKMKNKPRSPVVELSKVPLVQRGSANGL
GRK2 inh confirm – human GRK2 inhibition confirmation, cherry pick 1. shares compounds with GRK2 aptamer HTS. bead-bound GRK2, FAM-aptamer displacement, flow cytometry. aptamer displacement, % at 10 µM. 2,000 tested, 4% active. AID 504451;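 active = aptamer displacement above 40%, near three times the noise of non-fluorescent compounds, on plates passing quality checks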;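 note: negative values mostly reflect intrinsic compound fluorescence rather than true enhancement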
Aptamer quench – quenches fluorescent RNA aptamer, GRK2 hit artifact; shares compounds with GRK2 aptamer HTS; Fluorescent RNA aptamer beads, quenching, flow cytometry; hits give high values; fluorescence change (kMESF span), kMESF (concentration not given with the values); 110 tested, under 10 active; AID 504521;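 active = compounds whose bead fluorescence drops by more than 37 kMESF across the dose range, marking them as dye quenchers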
FAM quench CP1 – quenches fluorescent RNA aptamer, GRK2 hit artifact; Carboxyfluorescein RNA aptamer on beads, flow cytometry quenching; hits give low values; 2,000 tested, under 10 active; shares compounds with GRK2 aptamer HTS; fluorescence response (% of DMSO), % at 10 µM;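 active = compounds that quench the bead-bound fluorescent RNA probe, cutting fluorescence to under half of the solvent control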;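 note: counterscreen run without GRK2 so only probe quenching by compound is measured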
GRK2 confirm 2 – confirmation of human GRK2 inhibitors binding RNA aptamer site; bead-bound GRK2, FAM-aptamer displacement, flow cytometry; shares compounds with GRK2 aptamer HTS; AID 504782; 360 tested, under 10 active; inhibition of aptamer binding, % at 10 µM;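 active = inhibition of aptamer binding above 40%, about triple the noise seen with nonglowing compounds, on plates passing quality control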;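 note: negative values mostly come from compounds that fluoresce themselves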
FAM quench SP – aptamer fluorescence quenching in GRK2 counter-screen | carboxyfluorescein RNA aptamer beads, flow cytometry quenching; hits give low values | fluorescence response vs DMSO, % at 10 µM | 360 tested, under 10 active | AID 588494 | shares compounds with GRK2 aptamer HTS;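 active = response vs DMSO under 50%, meaning signal dropped by over half, treated as fluorescence quencher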;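 note: labelled aptamer on streptavidin beads without GRK2 as a quench counter-screen; 100% = bead fluorescence of DMSO wells and lower means quenching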
An asterisk follows results filed as active; / = no result given. An excerpt weighted towards active compounds, which were near 1.2% of everything screened.

SMILES	beta cell repl	Platelet DG rel	NTR1 ag	GRK2 aptamer HTS	GRK2 inh confirm	FAM quench CP1	others
CC(CNc1nc2ccccc2n2cnnc12)c1ccccc1 (configuration not stated)	-1	4	6	42*	-3	103
CC(c1ccco1)N(C(=O)C12CC3CC(CC(C)(C3)C1)C2)c1ccccn1 (configuration not stated)	-1	-3	1	55*	-7	99
COCCNC(=O)CNC(=O)c1nn(-c2ccc(OC)c(Cl)c2)c(=O)c2ccccc12	-4	6	-2	0	/	/
C/C(=N\Nc1cc(-c2ccccc2)nc(-c2ccc(Br)cc2)n1)c1cccc(N)c1	-6	-13	2	0	/	/
COc1ccc(N2CCN(C(CNS(=O)(=O)c3ccccc3)c3ccccc3)CC2)cc1 (configuration not stated)	-2	-10	0	47*	2	86	Aptamer quench=19
O=C(CNC(=O)c1ccccc1F)NNC(=O)c1ccccc1O	-1	-16	0	0	/	/
O=C(Nc1cccc(S(=O)(=O)N2CCCCCC2)c1)C1CCC1	6	17	2	3	/	/
CCOc1ccc(CC(=O)NCc2ccc3c(c2)cc(C)n3C)cc1	-3	33	-2	0	-3	100
COc1ccc(CN(C)CC(=O)Nc2ccccc2C(=O)NC2CC2)cc1	-1	/	0	0	/	/
OCCN(Cc1ccccc1)CC1CC2C=CC1C2 (configuration not stated)	-1	2	0	46*	-3	95
COc1ccc(C(=O)NNC(=O)CSc2nc3c([nH]2)c(=O)n(C)c(=O)n3C)cc1	-3	2	1	100*	2	97
CCCCn1c(N)c(N(CC(C)C)C(=O)C(C)SCc2nc3sc(C)c(C)c3c(=O)[nH]2)c(=O)[nH]c1=O (configuration not stated)	2	-2	0	3	/	/
COc1ccc(-c2nc3c(c(SCC(=O)N4CCOCC4)n2)COC(C)(C)C3)cc1	-3	-1	0	0	/	/
CC(=O)NCCC(=O)Nc1nc2c(ccc3ccccc32)s1	4	-10	5	4	/	/	GRK2 confirm 2=8;FAM quench SP=100
COc1ccc(CCNC(=O)C2(C)CCC(=O)N2Cc2ccc(C)cc2)cc1OC (configuration not stated)	-3	2	-1	2	-1	85
COc1ccccc1CN1CC(C(=O)NCc2cc(F)cc(C(F)(F)F)c2)CCC1=O (configuration not stated)	-2	-15	0	89*	-3	96
O=C(c1cccc(S(=O)(=O)N2CCc3ccccc3C2)c1)N1CCN(c2ccccc2)CC1	-1	13	0	0	/	/
Cc1ccc(-c2csc3ncnc(SCC(=O)Nc4nnc(C)s4)c23)cc1	-3	-1	4	0	/	/
CC12C(=O)N(c3ccccc3C(=O)O)C(=O)C1C1C=CC2C1 (configuration not stated)	-2	-3	-1	79*	3	94
O=C(Nc1ccc(Cl)c(Cl)c1)C1CCCCC1	-5	/	-6	0	/	/
CCCCCC(=O)N1CC2(CC(c3cccc(NC(=O)COc4ccc(Cl)cc4)c3)=NO2)C[C@@H]1C(N)=O (some centres not stated)	-6	-10	5	4	/	/	GRK2 confirm 2=-21;FAM quench SP=101
COc1ccc([C@H]2CC(=O)C=C(c3cccc(C(F)(F)F)c3)C2)cc1	-4	/	7	0	/	/
O=C(NCC1CCCO1)C1CCCN(Cc2cnn(-c3ccccc3)c2-n2cccc2)C1 (configuration not stated)	-3	-4	2	0	-7	98
CCN(CC)c1ccc(/C=N\NC(N)=O)cc1	1	1	2	2	/	/
COc1cccc(CN2CCC(C(=O)N3CCN(c4ccccc4F)CC3)CC2)c1OC	2	-4	2	60*	/	/	GRK2 confirm 2=-3;FAM quench SP=100
SMILES	beta cell repl	Platelet DG rel	NTR1 ag	GRK2 aptamer HTS	GRK2 inh confirm	FAM quench CP1	others
O=C(NCc1ccccc1)Nc1cccn(Cc2ccc(F)cc2)c1=O	-1	-7	3	0	/	/
O=C(Nc1ccncc1)c1cccc2ccccc12	-2	0	0	49*	0	94
COc1ccc(OCCOCCN2CCOCC2)cc1	0	3	0	56*	1	99
Cc1cc(C)cc(NC(=O)COC(=O)COc2ccc(N(C)S(=O)(=O)c3cccs3)cc2)c1	-5	/	0	41*	-3	98
Nc1nc2c(nc(N3CCCCC3)n2[C@@H]2O[C@H](CO)[C@@H](O)[C@H]2O)c(=O)[nH]1	-1	11	-1	93*	-2	99
C=C(C)C(=O)Nc1cccc(C2=NOC3(C2)C[C@@H](C(N)=O)N(C(=O)/C=C/CC)C3)c1 (some centres not stated)	-4	6	1	61*	41*	99	Aptamer quench=11
Cc1cc(NC(=O)CCC(=O)N(c2ccccc2)C(C(=O)NC2CCCC2)c2ccc(F)cc2)no1 (configuration not stated)	0	5	0	0	/	/
O=C(COC(=O)Cc1ccc(-c2ccccc2)cc1)NCc1ccccc1	-3	4	-2	0	-3	79
O=C(NCc1cccnc1)c1cccc(Cl)c1	0	-16	-2	0	/	/
Nc1ccc(O)c2c1C(=O)c1ccccc1C2=O	0	4	-3	41*	1	93
O=C(CSc1nnc(Nc2ccccc2F)s1)NC(=O)CN1CCCC1=O	-2	/	-1	47*	26	98
O=C(Cn1cc(C(=O)c2cccs2)c2ccccc21)NCc1ccc2c(c1)OCO2	-2	0	0	69*	-2	99
O=C(Nc1ccc(Cl)cc1)C1CCCN(c2ncnc3c2nc2n3CCCCC2)C1 (configuration not stated)	-2	16	9	0	/	/
O=S(=O)(c1ccc(N2CCN(S(=O)(=O)c3ccccc3)CC2)nc1)N1CCCC1	-4	1	1	2	/	/
CCOc1ccc(C2=NNC(c3cccnc3)=Nc3ccc(OC)cc32)cc1	-1	-6	1	100*	3	101
CCN(CC)S(=O)(=O)c1cc(Cl)ccc1OC	-2	14	-1	0	/	/
O=C(CC1C(=O)NCCN1Cc1cccc(C(F)(F)F)c1)NC1CCCCCC1 (configuration not stated)	-2	-3	0	0	/	/
